# Experimental data taken from PubChem BioAssay (NCI).
# The panel holds about 83,000 compounds, 20% with a hit somewhere; the sample as a whole holds those more often.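 Growth was measured after 48 h exposure to one concentration of compound in 96-well plates. Values under 10 count as active.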 Unmarked numbers belong to inactive results. The source made the active and inactive calls.
# Test system: BT-549 breast
# Experiment: NCI-60 one-dose screen, 48 h (100 = growth as untreated, 0 = no growth, -100 = all killed)
# Conditions: 10 µM unless noted
# Experimental: Growth inhibition of the BT-549 human tumor cell line is measured as a screen for anti-cancer activity. Cells are grown in 96 well plates and exposed to the test compound for 48 hours. Compounds are tested at a single concentration, which is 10^-5 M for most compounds. The reported endpoint is percent growth (GI% or GIPRCNT), where numbers from 0 - 100% represent growth inhibition, and numbers from -100% - 0 represent cell death. For example, a value of 40 represents 60% growth inhibition. A value of 0 means no net growth occurred over the course of the experiment. A value of -40 indicates 40% of cells at the beginning of the experiment died by the end of the experiment. A value of -100 means all cells are dead at the end of the experiment.
# NCI-60 Human Tumor Cell Lines Screen was performed using the standard one-dose NCI protocol, which is described in more detail at https://dtp.cancer.gov/discovery_development/nci-60/default.htm.
# Compounds with GIPRCNT values below 10 were considered active. Activity score was based on GIPRCNT using the following formula: […]
# Score is 0 for GIPRCNT values of 100 or above, 50 for GIPRCNT values of 0, and 100 for GIPRCNT values of -100.
row,Compound,growth
1,COC1=C(C)C(=O)c2c(c(CCCl)c3n2CCC3O)C1=O (stereo not given),-30.4% (active)
2,CCCCCCN1C(=O)/C(=c2\sc3n(c2=O)C2C(NN=3)N(CC)C(=O)N2CC)c2ccccc21 (stereo not given),41.3%
3,CCc1ccc(Oc2c(-c3ccc(OCc4ccc(Cl)cc4)cc3O)n[nH]c2C(F)(F)F)cc1,34.7%
4,S=C(c1cccs1)N1CCN(c2cccc(Cl)c2)CC1,59.3%
5,COc1ccc(-c2c(C(=O)NS(C)(=O)=O)n(Cc3cccc(C(F)(F)F)c3)c3ccccc23)cc1,92.3%
6,Cc1cc2nc3cc(C)c(N)cc3[n+](-c3ccccc3)c2cc1N,18.5%
7,CSc1ccc2c(c1)c(CCN)c(C)n2Cc1ccc(Cl)c(Cl)c1,-79.6% (active)
8,CCOC(=O)c1cnn2c3ccccc3n(S(=O)(=O)c3ccc(OC)cc3)c12,17.5%
9,Cc1ccc(NC2=C(Cl)C(=O)c3nc(C)ccc3C2=O)cc1,44.9%
10,CCS(=O)(=O)c1ncnc2nc[nH]c12,90.9%
11,Cc1nc(S(=O)(=O)c2ccccc2)c(S(=O)(=O)Cc2ccc([N+](=O)[O-])cc2)o1,87.7%
12,CC/C=C\C[C@@H](O)C/C=C1/C(=O)C=C[C@H]1C/C=C\CCCC(=O)OC,-6.09% (active)
13,C[C@]12CC[C@@H]3c4cc(OC(F)F)c(OS(N)(=O)=O)cc4CC[C@H]3[C@@H]1CC[C@@H]2O,41.8%
14,COc1ccc2c(c1OC)C(=O)O[C@H]2[C@H]1c2c(cc3c(c2OC)OCO3)CCN1C,98.3%
15,COc1cc(CCCO)c(OC)c(OC)c1OC,107%
16,Cc1cccc2c(=O)c3c(sc12)c(NCc1ccccc1)nc1ccccc13,101%
17,CCCCn1c(=O)c(-c2cc(-c3ccc(Cl)cc3)nc(-c3ccc(Cl)cc3)c2)cc2cc(C)ccc21,103%
18,Cc1cccc(NCc2cn(-c3ccc(C(=O)O)cc3)nc2-c2ccc(C(=O)O)cc2)n1,104%
19,CN1CCN(c2ccc(-c3ccc4ncc(C#N)c(Nc5ccc(F)c(Cl)c5)c4c3)cc2)CC1,63.3%
20,C=C1CC[C@@]2(C#N)[C@H]3[C@H](CC[C@@H]2C)[C@@H](C)C[C@@H](CC(C)(C)C#N)[C@H]13,50.4%

row,Compound,growth
1,O=C(COc1ccc(/C=C2\Cc3ccc(Cl)cc3C2=O)cc1)Nc1nc2ccccc2s1,124%
2,CN(C)CCCNc1nc2ccccc2c2c(=O)c3cc(F)ccc3sc12,100%
3,CCN(CC)CCNc1nc2ccccc2c2c(=O)c3cc(Cl)ccc3sc12,94%
4,COc1cc(C(=O)/C=C/c2c(Cl)nc3sccn23)cc(OC)c1OC,81.3%
5,CN1CCN(CC(=O)N2c3cccc4cccc(c34)N(C(=O)CN3CCN(C)CC3)C2c2cn(-c3ccccc3)nc2-c2cccc([N+](=O)[O-])c2)CC1,71.2%
6,O=C1/C(=C/c2ccccc2[N+](=O)[O-])Oc2ccc(O)c(O)c21,52.9%
7,CNCCCNc1nc2ccccc2c2c(=O)c3cc(OC)ccc3sc12,89.2%
8,COc1ccc(C(=O)/C=C/c2sc(Cl)nc2Cl)cc1,-4.31% (active)
9,Cc1ccc(C(C)C)cc1C(=O)C[n+]1ccccc1,95.8%
10,CCOC(=O)NCCc1ccccc1,108%
11,COc1cc(Nc2cn[nH]c2-c2ccc(Cl)cc2)cc(OC)c1OC,46.5%
12,COC(=O)/C=C1\S/C(=N\Nc2ccc([N+](=O)[O-])cc2[N+](=O)[O-])N(C2CCCCC2)C1=O,86%
13,CC(=O)c1ccc(Nc2nc(C(C)=O)c(C)s2)cc1,105%
14,Cc1ccc(-c2nc(N3CCN(CC(=O)Nc4ccc(Cl)cc4)CC3)c3ccccc3n2)cc1,102%
15,Cc1c(C(=O)NCCCc2ccccc2)sc2ncc(-c3ccc(Br)cc3)n12,110%
16,COC1=C(C)C(=O)c2c(c(CCCl)c3n2CCC3OC(C)=O)C1=O (stereo not given),-48.2% (active)
17,Cc1ccc(-c2nc3c(c(-c4ccccc4)nn3-c3ccccc3)c(-c3ccc(O)cc3)c2C#N)cc1,76.8%
18,O=c1c2cc(F)ccc2sc2c(NCCN3CCOCC3)nc3ccccc3c12,82.3%
19,CN(C)CCN1CCN(c2ncccc2C2Nc3ccccc3-n3cccc32)CC1 (stereo not given),92.3%
20,COc1ccc(CN2c3ccccc3Sc3ccccc32)c(F)c1,56.5%
